Consider 39 molecules from PubChem BioAssay (NCI).

Values joined by “and” are separate entries in the source; they are usually repeats but may differ in a detail not shown here. Identical values can stand only once. This is part of a sample that, as a whole, favours compounds with a hit. Of some 83,000 tested, about 20% had one in any assay.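 The test compound was applied at a single concentration to cells in 96-well plates for 48 hours, and percent growth was recorded.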 Unmarked numbers belong to inactive results. Active and inactive are the calls of the source. Rule for the calls: active = growth percent below 10; inactive = the rest.

This assay concerns HL-60(TB) leukemia. Description: NCI-60 one-dose screen, 48 h (100 = growth as untreated, 0 = no growth, -100 = all killed). The settings on record: 10 µM unless noted.
For the molecule `O=S(=O)(NCCCNc1cc(-c2c(-c3cccc(O)c3)nc3sccn23)ccn1)c1cccc(Cl)c1`, the growth is 17.7%.

Regarding `CCOc1nc(-c2ccccc2)cc2c(O)c(C(=O)N/N=C/c3ccccc3)[nH]c(=O)c12`, the growth was 101%. As for `Cc1cc(C(C)(C)c2cc(C)c(O)c(CN(C)C)c2)cc(CN(C)C)c1O`, the figure is 81.1%; as for `COc1cc(C)c(C2C(C#N)=C(N)Oc3n[nH]c(-c4cccs4)c32)cc1C(C)C` (centres undefined), 66.2%.

For `O=C1c2cccc3cccc(c23)C(=O)N1Nc1nc(NC2CCCCC2)nc(N2CCOCC2)n1`, the growth is 101%. `Cn1cc(-c2cnc3ccc(NC(=O)Nc4ccc(F)c(Br)c4)cc3n2)cn1`: the growth is 13.5%. As for `COC(=O)CCOc1ccccc1`, the figure is 102%; as for `COC1=C(OC)C(=O)C(CCCCCCCCCC[P+](c2ccccc2)(c2ccccc2)c2ccccc2)=C(C)C1=O`, -55.9% (active); as for `C=C(C)[C@@H]1CC[C@]2(C(=O)N[C@H](CO)Cc3ccccc3)CC[C@]3(C)[C@H](CC[C@@H]4[C@@]5(C)CCCNC(C)(C)[C@@H]5CC[C@]43C)[C@@H]12`, -73.3% (active). In the case of `O=C(Nc1nc2ccccc2s1)c1ccc(F)cc1` it was 111%; in that of `CCCCCCCC/C=C\CCCCCCCCOc1ccccc1CCOP(=O)(O)OCC[N+](C)(C)C`, -23% (active); in that of `O=c1oc2c(cnc3ccccc32)cc1-c1ccsc1`, 96.7%. As for `O=C(OCc1ccc2cccc(O)c2n1)N1CCN(C(=O)c2cc3cc(F)ccc3[nH]2)CC1`, the figure is -35.8% (active); as for `O=C(N/N=C/c1ccc(F)cc1)c1[nH]c2ccc(I)cc2c1-c1ccccc1`, 51.2%. Turning to `C[C@]12CC[C@@H]3c4ccc(O)cc4CC[C@H]3[C@@H]1C[C@H](O)[C@@H]2O`, the growth was 112%. In the case of `COC(=O)c1ccccc1C(=O)c1c(C)cc(C)cc1C` it was 84.6%.

Consider `Nc1cc2ccccc2c(O)c1O`, for which the growth is 4.42% (active). Regarding `COc1ccc(-c2nn(-c3cccc(NC(=O)c4ccc(Cl)c(Cl)c4)c3)cc2-c2ccncc2)cc1Cl`, the growth was 89.1%. As for `Cc1ccc2nc(SCC(=O)Nc3ccc(-c4nc5ccccc5s4)c(Cl)c3)[nH]c2c1`, the figure is 111%; as for `CCc1ccc(-c2ccc(NC3CCCCCC3)nn2)cc1S(N)(=O)=O`, 121%. As for `CCCCCCCC[C@@H]1N[C@@H](C(=O)OC)Cc2c1[nH]c1ccccc21`, the figure is 99%; as for `COc1ccc(Cn2c(Br)c3c(c2-c2cc(OC)c(OC)c(OC)c2)CCc2sc(NC(C)=O)nc2-3)cc1`, 15.2%. As for `CCCNc1ccc(C2=NCCCN2)cc1`, the figure is 95.5%.

Take `CCOc1nc(-c2ccccc2)cc2c(O)c(C(=O)O)[nH]c(=O)c12`: the growth was 120%. As to `CCOC(=O)CC(S(=O)(=O)c1ccccc1)S(=O)(=O)c1ccccc1`, the growth is 67.9%. In the case of `CCCCOc1ccc(/C=N/NC(N)=S)cc1` it was 60.5%; in that of `CCN(C)CCCOc1ccc(/C(=C(\C)Cc2cccc(OC)c2)c2ccc(OC(C)=O)cc2)cc1`, 100%.

In the case of `O=[N+]([O-])c1ccc(-c2nc(N3CCOCC3)c3c4c(sc3n2)CCCC4)cc1`, the growth was 92.2%. As for `Cc1ccc(=O)[nH]n1`, the figure is 99.9% and 102%; as for `O=C(Nc1cc(C(F)(F)F)cc(C(F)(F)F)c1)c1cc(Cl)ccc1O`, -24.6% (active) and -49% (active); as for `CC(C)c1[nH]ncc1-c1nc2ccc3[nH]ncc3c2c2c1CCCC2`, 13.4%. In the case of `CC(C)(C)c1nc2c(s1)c1nc(N)ncc1c1ccc(NS(=O)(=O)c3c(F)cccc3F)c(F)c12` it was 79.9%. In the case of `CCN(CC)CCCNc1ccc(Nc2ccc(OC)cc2)cc1` it was -48.7% (active); in that of `COc1ccc(CCN2C(=O)CCC3=C2CCCC3=O)cc1OC`, 107%; in that of `C/C(Nc1ccc(Cl)c(Cl)c1)=C1\CCOC1=O`, 96.6%. `c1ccc(CNCCN(CCNCc2ccccn2)Cc2ccc3ccccc3c2)nc1`: the growth is -34.5% (active). In the case of `O=C(CNc1nnc(-c2cccnc2SCc2ccccc2)s1)Nc1nc(Cl)cc(Cl)n1` it was 96.2%. As for `C#Cc1nc2ccccc2c(=O)[nH]1`, the figure is -42.4% (active). As to `Nc1ccn([C@@H]2O[C@H](COP(=O)(O)O[C@@H]3C[C@H](n4cc(F)c(=O)[nH]c4=O)O[C@@H]3COP(=O)(O)O[C@@H]3C[C@H](n4cc(F)c(=O)[nH]c4=O)O[C@@H]3COP(=O)(O)O[C@@H]3C[C@H](n4cc(F)c(=O)[nH]c4=O)O[C@@H]3COP(=O)(O)O[C@@H]3C[C@H](n4cc(F)c(=O)[nH]c4=O)O[C@@H]3COP(=O)(O)O[C@@H]3C[C@H](n4cc(F)c(=O)[nH]c4=O)O[C@@H]3COP(=O)(O)O[C@@H]3C[C@H](n4cc(F)c(=O)[nH]c4=O)O[C@@H]3COP(=O)(O)O[C@@H]3C[C@H](n4cc(F)c(=O)[nH]c4=O)O[C@@H]3COP(=O)(O)O[C@@H]3C[C@H](n4cc(F)c(=O)[nH]c4=O)O[C@@H]3COP(=O)(O)O[C@@H]3C[C@H](n4cc(F)c(=O)[nH]c4=O)O[C@@H]3COP(=O)(O)O[C@@H]3C[C@H](n4cc(F)c(=O)[nH]c4=O)O[C@@H]3COP(=O)(O)OCCOCCOCCOCCOCCOCCO)[C@H](O)C2O)c(=O)n1` (some centres undefined), the growth is 38.3%.
